From PubChem BioAssay (NCATS) come the findings set out here.

Records with an inconclusive call do not appear. A number with no mark means an inactive call. The source made the active and inactive calls. Calls come from the whole dose curve.
Potency is the fitted concentration of half-maximal effect.

A short description of the assay: S16 Schwann cell PMP22 intronic element beta-lactamase assay (AID 624044). Note: nearly all actives have a fitted effect of over 15% in size. The settings on record: S16 rat Schwann cells, PMP22 element beta-lactamase FRET, 24 h; series mostly up to 17.1 µM; ratio activity, negative = inhibition: at the top concentration. An excerpt: Description: Charcot-Marie-Tooth-Association [CMTA] National Center for Advancing Translational Sciences [NCATS] Charcot-Marie-Tooth (CMT) disease was first characterized by Jean-Martin Charcot and Pierre Marie in France and, independently, by Howard Henry Tooth in England in 1886. CMT is one of the most common inherited neurological diseases, affecting approximately 1 in 2,500 Americans. […] The most prevalent type of CMT is known as CMT1A and caused by a duplication of the PMP22 gene which leads to over-expression of this protein. PMP22 is a glycosylated intrinsic membrane protein accounting for 2-5% of the myelin protein content, and its over-expression results in demyelination and subsequently axonal loss. A pair of cellular transcription-based assays was developed in the S16 rat Schwann cell lines (Hai, M., et al., 2002) stably transfected with orthogonal reporters - firefly luciferase (Fluc) and beta-lactamase (beta-Lac) - whose expression is driven by an intronic regulatory element of the PMP22 gene (Jones, E.A., et al., 2011) to recapitulate endogenous expression of PMP22. The current assay employs Blac as a reporter of PMP22 expression. A comprehensive library of approved drugs, the NCGC Pharmaceutical Collection (Huang, R., et al., 2011), was screened in the cross-validating platform of the orthogonal reporter assays to identify drug modulators inhibitory towards PMP22 expression. A set of counter-screens was devised to address non-specific activity of the library. An ATP-dependent CellTiter-Glo assay (developed by Promega Corp) was utilized to control cell viability. In addition, biochemical Fluc enzyme assay was performed to assess direct inhibition of the Fluc enzymatic activity. References Hai, M., Muja, N., DeVries, G.H., Quarles, R.H. and Patel, P.I. Comparative analysis of Schwann cell lines as model systems for myelin gene transcription studies. J Neurosci Res, 2002. 69(4): pp 497-508 Huang, R., Southall, N., Wang, Y., Yasgar A., Shinn P., Jadhav, A. , Nguyen, D.-T. and Austin, C.P., The NCGC pharmaceutical collection: a comprehensive resource of clinically approved drugs enabling repurposing and chemical genomics. Sci Transl Med, 2011. 3(80): p. 80ps16.
S16 Schwann cell PMP22 intronic element beta-lactamase assay The beta-Lac-expressing S16 cells were seeded in black clear-bottom 1536 well plates at between 500-750 cells/6uL in DMEM medium containing 10% FBS, w/o phenol red. After overnight incubation at 37 degree Celsius/5% C02, 23 nL of compounds or DMSO were delivered to each well using a pin tool, followed by 24h-incubation at 37 degree Celsius/5% C02. Then one microl of LiveBLAzer FRET B/G detection mix (Invitrogen) was added to each well. An EnVision plate reader (PerkinElmer) was used to detect the dual beta-Lac output composed of fluorescence at 460nm for beta-Lac expression and FRET at 535nm for cell viability. The % signal at 535 nm was scaled to a full range of DMSO and zero and then normalized using the maximum response observed in the screen as 100% activity. The % signal at 460nm was normalized to the average readings of potassium clavulanate (a positive control) - treated cells relative to DMSO-treated cells (0% Activity). The concentration-effect curves were then classified based on curve quality (r2), response magnitude and degree of measured activity.
In the case of `O=C1O[C@H](CN2CCOCC2)CN1/N=C\c1ccc([N+](=O)[O-])o1`, the “ratio activity, negative = inhibition” value was 0.392%.
On to `CC(=O)C[C@H](c1ccc([N+](=O)[O-])cc1)c1c(O)c2ccccc2oc1=O`, for which the “ratio activity, negative = inhibition” value is 2.18%.
The same measure, in the same setting: then `C[C@]1(c2ccccc2)OC(C(=O)O)=CC1=O`, with 5.72% [at 38.3 µM]; and `COC(=O)[C@@H]1[C@@H]2C[C@H]3c4[nH]c5cc(OC)ccc5c4CCN3C[C@@H]2C[C@H](OC(=O)/C=C\c2cc(OC)c(OC)c(OC)c2)[C@H]1OC`, with -7.45%; and `Cc1ccsc1/C=C\C1=NCCCN1C`, with 3.01%.
On the same count and under the same terms, the value for `Cc1ncc([N+](=O)[O-])n1C[C@H](O)CCl` was 0.49%; that for `Cc1cccc(CN2CCN([C@@H](c3ccccc3)c3ccc(Cl)cc3)CC2)c1` was -17.1%.
The same measure, in the same setting: the value for `CN1CCN([C@@H](c2ccccc2)c2ccc(Cl)cc2)CC1` was -5.72%; that for `COc1ccc2cc1Oc1ccc(cc1)CC1c3c(cc4c(c3Oc3cc5c(cc3OC)CCN(C)C5C2)OCO4)CCN1C` (stereo not given) was -2.15% [at 38.3 µM].
As to `COc1ccc(CC(N)C(=O)NC2C(CO)OC(n3cnc4c(N(C)C)ncnc43)C2O)cc1` (stereo not given), the Potency is 7.07 µM (active).
As to `O=C(N/N=C\c1ccc([N+](=O)[O-])o1)c1ccc(O)cc1`, the “ratio activity, negative = inhibition” value was 1.01%.
The same measure, in the same setting: then `NS(=O)(=O)c1cc2c(cc1Cl)N[C@@H](C(Cl)Cl)NS2(=O)=O`, with 0.354%; and `OCC1OC([S-])[C@H](O)C(O)C1O.[Au+]` (stereo not given in full), with -3.68% [at 38.3 µM]; and `C[C@H](N[C@@H](C)COc1ccccc1)[C@H](O)c1ccc(O)cc1`, with 4.37%.
The same measure, in the same setting: then `NC[C@@H]1O[C@H](O[C@@H]2[C@H](O[C@@H]3O[C@H](CO)[C@@H](O)[C@@H]3O)[C@@H](O)[C@@H](N)C[C@H]2N)[C@@H](N)[C@H](O)[C@@H]1O`, with -0.871%; and `COC(=O)N/N=C/C1=C[N+](=O)c2ccccc2[N+]1=O`, with -2.37% [at 38.3 µM].
Still for that read-out and setting: the value for `CCN(CC)[C@@H](C)CN1c2ccccc2Sc2ccccc21` was 1.48%.
As to `CN1CCO[C@H](c2ccccc2)c2ccccc2C1`, the “ratio activity, negative = inhibition” value was -4.08%.
The same measure, in the same setting: then `C[C@H](CCC(=O)O)[C@H]1CC[C@@H]2[C@@H]3[C@@H](O)C[C@H]4C[C@@H](O)CC[C@@]4(C)[C@H]3CC[C@@]21C`, with 7.64%; and `Nc1nc2ncc(CNc3ccc(C(=O)NC(CCC(=O)O)C(=O)O)cc3)nc2c(=O)[nH]1` (stereo not given), with 1.64% [at 38.3 µM].
Same read-out and setting: then `COc1cc2nc(N3CCN(C(=O)[C@@H]4CCCO4)CC3)nc(N)c2cc1OC`, with 5.18% [at 38.3 µM].
For the compound `CN(C)CCn1nnnc1SCC1=C(C(=O)O)N2C(=O)[C@@H](NC(=O)Cc3csc(N)n3)[C@@H]2SC1`, the “ratio activity, negative = inhibition” value is 0.118%.
As for `CCC(=O)O[C@@H]1[C@H](C)O[C@H](O[C@H]2[C@@H](N(C)C)[C@H](O)[C@@H](O[C@@H]3[C@@H](CC=O)C[C@@H](C)[C@@H](O)/C=C\C=C/C[C@@H](C)OC(=O)C[C@@H](OC(=O)CC)[C@H]3OC)O[C@H]2C)C[C@]1(C)O`, the “ratio activity, negative = inhibition” value was 2.18%.
Same read-out and setting: then `CCOC(=O)Oc1c(OC)cc(C(=O)O[C@H]2C[C@H]3CN4CCc5c([nH]c6cc(OC)ccc56)[C@@H]4C[C@H]3[C@@H](C(=O)OC)[C@@H]2OC)cc1OC`, with -10.7%; and `CC1(C)[C@@H](OC(=O)CCC(=O)O)CC[C@@]2(C)[C@H]1CC[C@@]1(C)[C@H]2C(=O)C=C2[C@H]3C[C@](C)(C(=O)O)CC[C@]3(C)CC[C@@]21C`, with 0.769%; and `Clc1ccc([C@H](Cn2ccnc2)OCc2c(Cl)cccc2Cl)c(Cl)c1`, with -1.18%.
Consider `C[C@@H]1C[C@H]2[C@@H]3C[C@H](F)C4=CC(=O)C=C[C@@]4(C)[C@]3(F)[C@H](O)C[C@]2(C)[C@@]1(O)C(=O)CO`, for which the “ratio activity, negative = inhibition” value is -14.8%.
With `CC(=O)OCC(=O)[C@@]12OC3(CCCC3)OC1CC1C3CCC4=CC(=O)C=C[C@@]4(C)[C@]3(F)C(O)C[C@]12C` (stereo not given in full), the “ratio activity, negative = inhibition” value is -21.1% [at 38.3 µM].
Still for that read-out and setting: the value for `C[C@@H](C(=O)O)c1ccc(C(=O)c2ccccc2)s1` was -8.56%.
With `CO[C@]12C(COC(N)=O)C3=C(C(=O)C(C)=C(N)C3=O)N1CC1NC12` (stereo not given in full), the Potency was 8.91 µM (active).
`N[C@@H]1C(O)OC(CO)C(O)C1O` (stereo not given in full): the “ratio activity, negative = inhibition” value is -1.78% [at 38.3 µM].
Still for that read-out and setting: the value for `CC[N+](CC)(CC)CC[C@](O)(c1ccccc1)C1CCCCC1` was -2.71%.
On to `C[C@@]12CCC(=O)C=C1C=CC1C2CC[C@]2(C)C1CC[C@@]21CCC(=O)O1` (stereo not given in full), for which the “ratio activity, negative = inhibition” value was 1.14% [at 38.3 µM].
In the case of `CN1CCC[C@@H](CC2c3ccccc3Sc3ccccc32)C1`, the “ratio activity, negative = inhibition” value was -5.43%.
Consider `CC(C)Oc1ccc2c(=O)cc(-c3ccccc3)oc2c1`, for which the “ratio activity, negative = inhibition” value is -16.7% [at 38.3 µM].
Take `CC1(C)S[C@H]2C(NC(=O)[C@@H](N)c3ccc(O)cc3)C(=O)N2[C@@H]1C(=O)O` (stereo not given in full): the “ratio activity, negative = inhibition” value is 3.01% [at 38.3 µM].
Turning to `COC1C=CO[C@@]2(C)Oc3c(C)c(O)c4c(O)c(c5c(nc6cc(C)ccn65)c4c3C2=O)NC(=O)/C(C)=C\C=CC(C)C(O)[C@@H](C)C(O)C(C)[C@@H](OC(C)=O)C1C` (stereo not given in full), the “ratio activity, negative = inhibition” value was 1.3% [at 38.3 µM].
On to `CC(C)(C)NC[C@@H](O)COc1ccccc1C1CCCC1`, for which the “ratio activity, negative = inhibition” value was -13.4%.
Turning to `CC[C@H]1NC(=O)c2cc(S(N)(=O)=O)c(Cl)cc2N1`, the “ratio activity, negative = inhibition” value is -8.6%.
The same measure, in the same setting: the value for `OCCN1CCN(CCC=C2c3ccccc3Sc3ccc(Cl)cc32)CC1` was -8.85%.
